Screening results from PubChem.
Rows were chosen to be rich in hits. Some 1.1% of all compounds tested hit in one or more screens of this group.
Yp Topo-I inh – Y. pestis Topo-I inhibition via cleavage products; Y. pestis Topo-I cleavage product accumulation, plate reader; activity, % at 10 µM; AID 504884; 360,000 tested, 0.064% active; in the data active = activity above about 50%, passing the limit was not always enough
Vc quorum ag-1 – inducers of Vibrio cholerae quorum light production without autoinducers. activation, % at 18.7 µM. 350,000 tested, 0.16% active. V. cholerae BH1578 lux reporter, luminescence, 6 h. AID 588436; in the data active = activation mostly above about 9.7%, no sharp cut-off
CCHF vOTU inh – blocks the CCHF virus ovarian tumor domain protease; CCHFV vOTU protease, Pep-AMC fluorescence; inhibition, % at 11.5 µM; 370,000 tested, 0.55% active; in the data active = inhibition above about 30%; also: 0% = vehicle wells with enzyme and 100% = no enzyme wells
PrPC surface inh – reduces human prion protein on the cell surface. 370,000 tested, 0.43% active. cell surface PrPC, TR-FRET read-out. AID 720596. inhibition, % at 13.8 µM. P04156; in the data active = inhibition above about 24%; also: 0% = median of the test wells and 100% = reference compound wells
Vc quorum ag-2 – quorum light induction in BH1578 reporter strain; 620 tested, under 10 active; activation, % at 50 µM; V. cholerae BH1578 lux reporter, luminescence, 6 h; AID 602243; shares compounds with Vc quorum ag-1; call rule not given here
HeLa tox – cytotoxicity in HeLa cells at 24 hours; shares compounds with Vc quorum ag-1; 25 tested, under 10 active; activity change, negative = cytotoxicity, % at 35 µM; HeLa viability, CellTiter-Glo ATP luminescence; AID 624140;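 active = signal drop with fitted half-maximal concentration at or below twice the highest valid dose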
Starred values were filed as active, the others as inactive; i = inactive; · = no result shown; + = active, no number.

SMILES	Yp Topo-I inh	Vc quorum ag-1	CCHF vOTU inh	PrPC surface inh	Vc quorum ag-2	others
CCOC(=O)c1cnc(SCC(=O)OCC(=O)NC2CCS(=O)(=O)C2)nc1N (stereo not drawn)	-8.9	31.6*	7.8	-1.4	0.6
CCN(CC(=O)Nc1ccc(NC(C)=O)cc1)S(=O)(=O)/C=C/c1ccccc1	4.2	-0.5	-0.5	0.6	·
COc1cc([N+](=O)[O-])ccc1NC(=O)COC(=O)C=C(C)C	-1.3	-0.1	1.0	-13.4	·
NC(=O)c1ccc(N2CCCCC2)c(N2C(=O)C3C4C=CC(C4)C3C2=O)c1 (stereo not drawn)	1.5	-0.7	7.2	7.7	·
Cc1ccn2c(=O)nc(SCC(=O)NCc3ccccc3)nc2c1	5.9	i	2.1	3.2	·
NS(=O)(=O)c1ccc(N=Nc2c(O)[nH]c(=S)[nH]c2=O)cc1	6.5	-0.8	3.8	-48.5	·
CCN1C(=O)C(=Cc2ccc(C)s2)C(=O)N(CC)C1=S	26.0	-0.6	-5.8	-0.3	·
CC(C)CC(=O)Nc1ccccc1N1CCN(c2ccccc2)CC1	4.8	-0.5	-3.5	-15.5	·
Nc1cccnc1S(=O)(=O)c1ccccc1	-6.3	-0.6	3.7	6.4	·
O=C(Nc1nnc(-c2ccc(Br)cc2)o1)c1cccc(N2C(=O)CCC2=O)c1	-0.4	14.3	-0.2	6.4	0.3
Cc1ccc(C)c(C(=O)CN2C(=O)NC3(CCCCCC3)C2=O)c1	2.6	12.5	1.8	7.0	0.1
CNCc1ccccc1Sc1cccc(O)c1	-7.7	i	14.6	-3.2	·
O=C(Oc1nsnc1N1CCCCC1)N1CCOCC1	7.2	13.3	2.5	-1.0	0.0
CC(NC(=O)CN1CCN(c2cccc(Cl)c2)CC1)c1ccccc1 (stereo not drawn)	-4.5	i	-3.6	-8.7	·
O=C(O)CN1CCN(Cc2ccc(F)cc2Cl)C1=O	12.1	12.5	-6.5	2.3	-0.1
O=C(NCCC(=O)N1CCN(c2ccc(F)cc2)CC1)c1ccco1	0.1	12.5	-9.0	6.8	100.0
CCCc1cc(=O)n2[nH]cc(-c3ccc(Cl)cc3)c2n1	-2.9	41.2*	-1.2	3.4	0.4
CC(C)[C@H](NC(=O)c1ccccc1F)C(=O)OCC(=O)NC1CC1	-5.6	19.5*	9.2	0.0	0.4
CC(C)CC(=O)Nc1ccccc1N1CCN(C(=O)c2ccccc2)CC1	1.1	34.1*	5.7	0.4	0.1
O=C1C(=O)N(Cc2ccco2)C(c2cccc(Cl)c2)/C1=C(\O)c1ccc2c(c1)OCCO2 (stereo not drawn)	-0.1	12.5	12.2	5.4	0.4
COc1cc(SC)ccc1C(=O)OCC(=O)NC1CCCC1	6.0	741.4*	16.3	3.5	i
Cc1ccc(S(=O)(=O)/N=C2\C(=O)c3ccccc3C([O-])=C2n2cc[n+](CCC(C)C)c2)cc1	-9.9	-0.9	·	·	·
Cc1ccc2cc3c(NC(=O)c4ccco4)nn(C)c3nc2c1	3.6	·	-1.6	-19.6	·	HeLa tox=-1.3
CN(Cc1nc2ccccc2n1C)C(=O)c1ccco1	2.8	12.5	-6.0	-1.4	0.1
CCOc1ccc(CNc2nnnn2C)cc1	3.6	+	-12.5	1.0	i
SMILES	Yp Topo-I inh	Vc quorum ag-1	CCHF vOTU inh	PrPC surface inh	Vc quorum ag-2	others
Cc1cccc(-c2noc(CN(C(=O)C34CC5CC(CC(C5)C3)C4)C(C)C)n2)c1	1.2	17.9*	9.3	-9.0	0.3
CC(C)c1ccc(C(=O)OCC(=O)NC2CCCC2)cc1	19.9	+	3.9	-0.5	i
COc1ccccc1CN1CC(C(=O)NCc2cnn(C)c2)CCC1=O (stereo not drawn)	-5.2	0.8	-10.3	2.7	·
CCCCCCCCOC(=O)C(NC(=O)CCC(=O)Nc1ccc(S(N)(=O)=O)cc1)C(O)c1ccccc1 (stereo not drawn)	11.1	16.7*	0.7	3.8	0.1
CCOC(=O)Cc1c(C)[nH]c(=S)[nH]c1=O	0.0	16.7*	-5.1	-3.9	8.1
Cc1cc2c(ncn2C)c(NS(=O)(=O)c2cc(Cl)ccc2Cl)c1C	7.7	16.7*	-9.2	3.7	0.3
Nc1nnc(SCC(=O)Nc2ccc3c(c2)OCCO3)s1	3.6	12.5	0.7	6.2	0.1
COC(=O)c1ccc(C2C(C(C)=O)=C(O)C(=O)N2CCO)cc1 (stereo not drawn)	-7.6	16.7*	10.3	3.3	0.1
COc1ccccc1NC(=O)CC(=O)CSc1nnc(-c2ccc(C)cc2)n1C	8.8	i	-0.7	2.7	·
CNC(=O)NC(=O)COC(=O)c1n[nH]c2ccccc12	-0.2	-0.6	-12.9	-8.2	·
CCC(C)(C)NC(=O)C(c1ccccc1F)N(C(=O)c1ccn[nH]1)c1ccccc1 (stereo not drawn)	1.2	i	12.5	-2.6	·
CCOC(=O)c1oc2ccccc2c1CN1CC(C)OC(C)C1 (stereo not drawn)	-2.7	-0.6	2.7	-8.9	·
CC(=O)Nc1ccc(Nc2nc(C)nc3c2oc2ccccc23)cc1	-10.8	16.7*	10.8	6.8	11.9
